Measured values: PubChem BioAssay (Tox21)
Records with an inconclusive call do not appear. Calls of active or inactive are those of the source. Calls come from the whole dose curve; as a rule, active = well fitted cell-killing curve with a large enough effect in the repeat runs; inconclusive = weak or mixed curves, or effect the other way; inactive = flat fitted curve, though single readings scatter.

experiment: qHTS RealTime-Glo MT Cell Viability Assay in HEK293 cells - 0 hour (AID 1224880); conditions: RealTime-Glo luminescence; series mostly up to 76.8 µM; activity change, negative = cytotoxicity: at the top concentration; note: top concentration of the series differs between compounds; nearly all actives have a fitted effect of over 45% in size
Description: U.S. Tox21 Program National Center for Advancing Translational Sciences [NCATS] NIH Chemical Genomics Center [NCGC] U.S. Environmental Protection Agency [EPA] National Institutes of Environmental Health Sciences [NIEHS] National Toxicology Program [NTP] U.S. Food and Drug Administration [FDA] Tox21 Assay Overview: Measure of cell viability is critical in the cell-base assay. Analysis of cell viability is necessary for the characterization of cell responses to cytotoxic drugs and environmental stress. A RealTime-Glo MT Cell Viability Assay to monitor cell viability in real time of continues cell culture during 40 hours of compound treatment was used to screen Tox21 10K library compounds in Hek293 cells. The RealTime-Glo MT Cell Viability Assay is a nonlytic, homogeneous, bioluminescent method to measure cell viability in real time using a simple, plate-based method. The assay involves adding NanoLuc luciferase and a cell-permeant prosubstrate to cells in culture. Viable cells reduce the proprietary prosubstrate to generate a substrate for NanoLuc luciferase. This substrate diffuses from cells into the surrounding culture medium, where it is rapidly used by the NanoLuc Enzyme to produce a luminescent signal. The signal correlates with the number of viable cells, making the assay well suited for cytotoxicity studies.
Tox21 Assay Protocol Summary: The mixture of Hek293 cell suspension and reagents were dispensed at 600cells/6 ul/well in 1536-well tissue culture treated black solid bottom plates using a Multidrop dispenser. After the assay plates were incubated at a 37 C/5% CO2 incubator for 5 hours, 23 nL of compounds dissolved in DMSO, positive and negative controls was transferred to the assay plate by a pintool work station. The plates were incubated at 37 C for 40 hours. The luminescence intensity were measured at 0h, 8h, 16h, 24h, 32h and 40h time points using ViewLux plate reader during compound treatment.
% is set by controls: 0 for no effect and ±100 for the full control effect.

| Compound | activity change, negative = cytotoxicity | Potency |
| --- | --- | --- |
| C=CCOC(=O)/C=C\C(=O)OCC=C | 22% (inactive) | – |
| CCOC(=N)CC(=O)OCC | 8.24% (inactive) | – |
| CC(=O)Oc1ccc2c(c1)CC[C@@H]1[C@@H]2CC[C@]2(C)[C@@H](O)CC[C@@H]12 | -6.11% [at 35.3 µM] (inactive) | – |
| CCCCCCCCCCCC(=O)[O][Sn]([CH2]CCC)([CH2]CCC)[O]C(=O)CCCCCCCCCCC | 0.587% [at 35.3 µM] (inactive) | – |
| CCC1(C)CC(=O)NC1=O (stereo not given) | -2.36% [at 35.3 µM] (inactive) | – |
| CC#N | 1.03% (inactive) | – |
| NC(=O)Nc1ccc(Cl)cc1 | 5.86% (inactive) | – |
| CCn1cc(C(=O)O)c(=O)c2cc(F)c(N3CCNCC3)nc21 | 0.811% [at 35.3 µM] (inactive) | – |
| CC(Cl)C(Cl)Cl (stereo not given) | 2.98% (inactive) | – |
| CCCCOC(=O)CCS | -1.4% (inactive) | – |
| O=c1[nH]c2ccc(S(=O)CCN3CCC(Cc4ccc(F)cc4)CC3)cc2o1 (stereo not given) | -0.629% (inactive) | – |
| CCCCC(=O)O[C@]1(C(=O)CO)[C@@H](C)C[C@H]2[C@@H]3CCC4=CC(=O)C=C[C@]4(C)[C@@]3(F)[C@@H](O)C[C@@]21C | -22.6% (inactive) | – |
| O=C(O)Cc1ccc(-c2ccccc2)cc1 | -2.09% [at 35.3 µM] (inactive) | – |
| CCCC(=O)O[C@]1(C(=O)COC(=O)CC)CC[C@H]2[C@@H]3CCC4=CC(=O)CC[C@]4(C)[C@H]3[C@@H](O)C[C@@]21C | 0.536% [at 15.8 µM] (inactive) | – |
| CC(CCc1ccc2c(c1)OCO2)NN (stereo not given) | 5.26% [at 35.3 µM] (inactive) | – |
| CCCOC(=O)c1ccc(C(=O)OCCC)nc1 | -14.3% (inactive) | – |
| CCC(C(=O)OCCN(CC)CC)c1ccccc1 (stereo not given) | 1.83% [at 35.3 µM] (inactive) | – |
| O=C(O)c1cccc(O)c1 | 6.55% (inactive) | – |
| CCOC(=O)CC(=O)C(=O)OCC | 4.4% (inactive) | – |
| NC(=O)N(O)[C@@H]1C=C[C@H](Oc2cccc(Oc3ccc(F)cc3)c2)C1 | 6.33% (inactive) | – |

| Compound | activity change, negative = cytotoxicity | Potency |
| --- | --- | --- |
| CCC(=O)Oc1ccc(/C(CC)=C(\CC)c2ccc(OC(=O)CC)cc2)cc1 | -5.65% (inactive) | – |
| C=CC(C)=CCC=C(C)C | 3.19% (inactive) | – |
| CCCCCCCC/C=C\CCCCCCCC(=O)OC | 7.15% (inactive) | – |
| O=C1OCCN1/N=C/c1ccc([N+](=O)[O-])o1 | 0.6% [at 35.3 µM] (inactive) | – |
| NC(=O)Nc1ccc(Cl)c(Cl)c1 | 1.85% (inactive) | – |
| COC(=O)Nc1nc2ccc(C(=O)c3cccs3)cc2[nH]1 | -0.818% [at 35.3 µM] (inactive) | – |
| O=C(O)c1snc(Cl)c1Cl | -2.38% (inactive) | – |
| O=Cc1c(Cl)cccc1Cl | -3.54% (inactive) | – |
| O=C(O)c1cccnc1C(=O)O | -11% (inactive) | – |
| CCc1nn(CCCN2CCN(c3cccc(Cl)c3)CC2)c(=O)n1CCOc1ccccc1 | -3.94% [at 35.3 µM] (inactive) | – |
| C/C(=N/NC(=O)c1ccncc1)C(=O)O | -3.06% [at 35.3 µM] (inactive) | – |
| O=C(Nc1ccc([N+](=O)[O-])cc1)Nc1ccc([N+](=O)[O-])cc1 | 5.04% [at 35.3 µM] (inactive) | – |
| C=CCNc1nc(NCC=C)nc(N2CCN(C(c3ccc(F)cc3)c3ccc(F)cc3)CC2)n1 | -9.78% [at 35.3 µM] (inactive) | – |
| CCCOCCOCCO | -0.748% (inactive) | – |
| CN1C(=O)CC(C)(c2ccccc2)C1=O (stereo not given) | -4.89% [at 35.3 µM] (inactive) | – |
| O=C(Nc1ccccc1)Nc1ccccc1 | -4.21% (inactive) | – |
| CCCCCCCCCCCCCCC[C@H](O)[C@@H](N)CO | 2.88% [at 35.3 µM] (inactive) | – |
| Cc1oncc1C(=O)Nc1ccc(C(F)(F)F)cc1 | – | inactive |
| CCCCC(CC)CNCC(CC)CCCC (stereo not given) | 6.89% (inactive) | – |
| NC(=O)N(O)[C@@H]1COc2cc(OCc3ccccc3)ccc21 | -12.2% (inactive) | – |
